Only some compounds are listed: those with a hit (about 1.5% of all), similar ones and a draw of the others.
AID504770 – growth inhibition of E. coli YBA685, primary screen, V. cholerae RctB inhibitors | z-score (no concentration beside the values) | AID 504770, 2011 | 0.27% of 130,000 active | E. coli YBA685 rctB-dependent plasmid, OD600 growth, 3 h; hits give low values; in the data active means z-score below about -2, passing the limit was not always enough
PV pol inh – poliovirus RdRp elongation inhibitors, primary screen, biochemical, fluorescence polarization, total intensity. Genome polyprotein (Poliovirus type 1 (strain Mahoney)), P03300. poliovirus polymerase elongation; hits give low values. % elongation, % (compound at 16.7 µg/mL). 0.66% of 150,000 active. AID 588519, 2011; in the data active means % elongation below about 90%
Target sequence (P03300 1749-2209 limits assumed): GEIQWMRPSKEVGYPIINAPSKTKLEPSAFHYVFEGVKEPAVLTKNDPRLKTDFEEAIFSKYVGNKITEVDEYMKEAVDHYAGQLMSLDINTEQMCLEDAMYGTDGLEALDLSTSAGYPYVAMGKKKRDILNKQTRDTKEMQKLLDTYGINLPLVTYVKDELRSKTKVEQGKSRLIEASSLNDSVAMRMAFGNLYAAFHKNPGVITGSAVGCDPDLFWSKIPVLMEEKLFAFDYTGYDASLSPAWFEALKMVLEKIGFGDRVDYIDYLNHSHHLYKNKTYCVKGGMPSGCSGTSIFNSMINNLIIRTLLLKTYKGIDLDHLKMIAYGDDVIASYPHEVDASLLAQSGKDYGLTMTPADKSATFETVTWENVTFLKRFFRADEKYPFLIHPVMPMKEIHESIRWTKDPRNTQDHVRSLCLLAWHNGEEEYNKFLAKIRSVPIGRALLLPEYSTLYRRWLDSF
Mtb MbtI inh – MbtI salicylate synthase inhibitors, primary screen, biochemical, fluorescence intensity | P9WFX0 | purified MbtI enzyme, fluorescence intensity read-out | 0.89% of 100,000 active | inhibition, % (concentration not given with the values); in the data active means inhibition mostly above about 56%, no sharp cut-off; inactive means mostly below about 77%
Mtb MenB inh – M. tuberculosis MenB inhibitors, primary screen, biochemical, absorbance; 0.43% of 100,000 active; 1,4-dihydroxy-2-naphthoyl-CoA synthase (Mycobacterium tuberculosis (strain ATCC 25618 / …; inhibition, % (concentration not given with the values); MenB enzyme assay, absorbance read-out; in the data active means inhibition above about 21%, passing the limit was not always enough
Numbers without * were called inactive; i = inactive; . = not tested or not shown.

SMILES	AID504770	PV pol inh	Mtb MbtI inh	Mtb MenB inh
COCCN=c1scc(-c2cccs2)n1/N=C/c1c(C)nn(-c2ccccc2)c1Cl	0	106	4	-38
O=C1c2ccccc2-c2n[nH]c3cccc1c23	-0.6	99	2	-13
Cc1ccc(C)c(SCC(=O)NC(C)C(c2ccccc2)N2CCOCC2)c1 (stereo not given)	1	88*	2	.
CCC(C)Sc1n[nH]c(=S)s1 (stereo not given)	-0.45	101	99*	6
O=C(c1ccccc1)N1CCCN(c2c(Cl)cncc2Cl)CC1	1.3	.	.	.
Cc1ccc(NC(=O)CSc2nc3n[nH]c(C)c3c(=N)n2-c2cccc(C)c2)cc1	.	104	.	.
CC1CCCCC1NC(=O)COC(=O)c1ccc(Cl)c(S(N)(=O)=O)c1 (stereo not given)	-3*	105	-3	-1
Cn1c[n+](/N=C(/[O-])c2ccc(C(=O)ON3C(=O)CCC3=O)cc2)cn1	3.6	102	.	-11
Cc1ccc(OCC(=O)OCC(=O)Nc2ncc(Cl)cc2Cl)cc1C	-0.25	101	5	-18
CC(C)CCNC(=O)C1CCN(Cc2cccc(OCc3ccccc3)c2)CC1	-0.6	74*	.	-7
COC(=O)c1cc2sccc2n1C(C)C(=O)Nc1cc(Cl)ccc1C (stereo not given)	-0.1	102	11	-14
N/C(=N\OC(=O)c1ccc(Br)o1)c1ccncc1	-2.4*	105	7	0
COCCNC(=O)c1cc(-c2cccnc2)nc2ccc(S(=O)(=O)N3CCCCCC3)cc12	0.75	102	-19	2
O=c1oc2cc(Cl)c(O)c(Cl)c2s1	-0.8	102	99*	-53
O=C(NCCSc1ccc(Cl)cc1)Nc1ccccc1	-4.5*	100	-6	3
O=C(Nc1ccccc1OC(F)F)C1=NN(c2nc3ccccc3[nH]2)C(=O)CC1	-0.45	43	-46	-35
N#Cc1c(N2CCCC(O)C2)nc(N)c2c(N)nc3c(c12)CC(=O)N3C12CC3CC(CC(C3)C1)C2 (stereo not given)	1.3	39*	-14	-25
N#C/C(C(=O)N1CCCCC1)=C(/S)Nc1ccccc1	0.3	99	71*	-17
CCc1ccc(NC(=O)CCN2C(=O)C3C4C=CC(C4)C3C2=O)cc1 (stereo not given)	-0.15	99	-1	1
CC1CCC(C(C)C)C(OC(=O)COC(=O)c2ccc(Br)o2)C1 (stereo not given)	-0.6	100	-12	-20
Cc1cc2[nH]c(=O)c(=O)[nH]c2cc1S(=O)(=O)N1CCCCC1	-2.5*	102	39	-14
CCc1ccccc1NC(=O)CN1CCN(Cc2ccccc2C)S1(=O)=O	-3.5*	102	3	-15
Fc1ccc(-c2nnc(Cl)c3ccccc23)cc1F	1.4	100	1	.
c1coc(-c2nnc(-c3ccco3)nn2)c1	1.3	43*	13	-63
CSc1nsc(SC)c1NC(=O)OCC1CCCO1 (stereo not given)	-0.25	88*	.	2
SMILES	AID504770	PV pol inh	Mtb MbtI inh	Mtb MenB inh
S=c1[nH]nc(C2COc3ccccc3O2)n1-c1ccccc1 (stereo not given)	-0.45	100	32	-19
O=C(Nc1ccc(F)cc1)C(Sc1nnc(C2CC2)o1)c1ccccc1 (stereo not given)	-0.4	96	55*	-4
CCOc1ccc(N2C(=O)CC(N3CCCCC3CC)C2=O)cc1 (stereo not given)	-0.05	103	55*	9
CC(C)(C)c1cc(SCCC#N)cc(C(C)(C)C)c1O	-2.2*	105	-2	-13
N#Cc1ccc(-c2ccccc2)[nH]c1=O	-0.9	100	i	-22
Cc1nc(Sc2nnc3n2CCCCC3)c2c(-c3cccs3)csc2n1	-0.9	103	-5	-29
O=C1C=CC(=O)N1C1CC1	-6*	102	91*	10
O=C(CSc1nnc(-c2ccoc2)c(-c2ccoc2)n1)c1ccc(-c2ccccc2)cc1	0.15	98	61*	20
Cc1cccc(-c2nnc(C3CCNCC3)o2)c1	-0.05	102	78*	-34
COc1ccc(C(=O)N/N=c2/c(=O)c(=O)c3ccccc23)cc1	-0.2	52*	-6	-25
O=C(NCCc1ccc(Cl)cc1)c1cccnc1Oc1ccccc1	-0.6	.	.	.
CC(OC(=O)Cn1cc(C(F)(F)F)ccc1=O)C(=O)Nc1ccc2c(c1)OCO2 (stereo not given)	0.75	99	3	-24
CC(C)c1ccccc1NN	0.75	79*	.	11
NNC(=O)c1cc2ccccc2[nH]1	-0.35	100	16	4
C=C1C(C(=O)Nc2ccccc2N2CCOCC2)C1C(=O)Nc1ccccc1N1CCOCC1 (stereo not given)	0.25	103	-11	-26
Cc1nc(-c2ccc3c(c2)OCCO3)cs1	0.3	78*	92*	-13
S=c1nc(-c2ccccc2)[nH]n1CN1CCc2ccccc2C1	1.9	99	96*	-13
CC(C)[N+]1(C)C2CCC1CC(OC(=O)C(CO)c1ccccc1)C2 (stereo not given)	.	99	-10	-1
COc1ccc(F)cc1S(=O)(=O)Nc1cccc(-c2ccc(N3CCCCCC3)nn2)c1	.	110	.	.
COc1ccc(C(=O)CSC#N)cc1OC	-0.6	97	.	32*
Cc1cc(C)n(C(C)CNC(=O)c2ccccc2)n1 (stereo not given)	-0.85	104	-9	-48
COC(=O)c1nnn(-c2nonc2N)c1C(=O)OC	0.55	100	15	10
COc1ccc(/C=N/n2cn[nH]c2=S)cc1	1.4	105	71*	-40
Cc1cc(=O)[nH]c2c(C)c(Cl)ccc12	-0.7	101	2	29*
CC(C)Cc1ccc(CC(=O)O)cc1	-0.15	80*	89	-48
SMILES	AID504770	PV pol inh	Mtb MbtI inh	Mtb MenB inh
Cc1ccc(C(=O)Nc2ccc(Oc3ccccc3)cc2)cc1I	-0.2	103	.	-24
COC(=O)C1=NOC2C(=O)N(c3ccccc3)C(=O)C12 (stereo not given)	-1.4	.	-3	.
CCN(CC)C(=O)COc1ccccc1C(=O)NCc1ccccc1	-0.45	102	-6	27*
Cc1cccc(NC(=O)CSc2nncc(=O)[nH]2)c1	-0.15	100	58*	-11
CC1(C)Cc2ccccc2C2=NNC(=O)C2=N1	-0.75	84*	5	6
O=C(O)/C=C/c1ccco1	0.5	101	25	-11
COc1cc(N)c(Cl)cc1C(=O)OCC(=O)N(C)c1ccccc1	-0.3	104	-9	-21
CCN(CC)C(=O)COc1cccc2ccccc12	-0.25	99	10	-18
Cc1ccc(C(=O)N2CCN(c3ncnc4c3cnn4-c3ccccc3)CC2)cc1	-4.2*	99	-13	-14
CN=C1SC(CC(=O)Nc2ccccc2)C(=O)N1C (stereo not given)	0.4	.	-8	-8
CCN1CCCC1CNc1nc2ccc(C(=O)c3ccccc3)cc2n2cnnc12 (stereo not given)	1.1	102	16	5
COc1ccc(-c2oc3ncn4nc(COc5ccc(Cl)cc5)nc4c3c2-c2ccc(OC)cc2)cc1	.	55*	.	.
COC(=O)CSc1nc2ccccc2s1	-0.25	102	-4	-14
Cc1cc(C)nc(SC2=C(Nc3ccc(O)cc3)C(=O)N(Cc3ccccc3)C2=O)n1	0.55	101	-3	-34
Cc1nc(CSc2nnc(Cc3cccc4ccccc34)n2N)cs1	-3.8	100	57*	-28
C=CCN1C(=O)NC(=O)/C(=C/C=C/c2ccccc2)C1=O	-0.2	100	1	-36
O=C(O)CCC(=O)N1N=C(c2ccccc2)CC1c1ccc2nccnc2c1 (stereo not given)	-0.6	99	15	50*

Bioassay records as filed in PubChem.
